# Source: PubChem BioAssay (National Center for Advancing Translational Sciences (NCATS))
# LASV entry inh: inhibitors of Lassa virus binding or entry into cells; Potency, µM (doses to about 49.2 µM), inactives show at the top dose activity change, negative = inhibition, most hits filed as inhibitors; AID 720533; hit rate 4.1% among 18,000; Lassa virus pseudotyped entry inhibition, cell-based qHTS
# Marburg entry: blocks Marburg virus binding or cell entry | AID 720532 | Marburg virus pseudotype entry/binding inhibition, cell-based | hit rate 6.5% among 18,000 | Potency, µM (doses to about 49.2 µM), for inactives: at the top dose activity change, negative = inhibition, actives largely listed as inhibitors
# The depositor's hits bear a star; ? = inconclusive; . = no result given; ! = a repeat was not active; [ ] = remark or other dose. Compounds with a hit are over-represented: about 8.6% of the library has one in this group of screens. The call rests on the fitted dose curve; tested in HEK293 cells. On the % scale 0 is the no-effect control and ±100 the full control effect; potency means the concentration at half of the fitted maximal effect.
SMILES,LASV entry inh,Marburg entry
COC(=O)C(C(=O)OC)[C@@H]1O[C@@]23COCC[C@]2(C)[C@@H]3c2ccccc21,-9%[8.59 µM],17%[8.59 µM]
C[C@@H]1[C@@H](c2ccccc2)Oc2c(Cl)cccc2S(=O)(=O)N1Cc1ccc(F)cc1,7%,?
CCN(CC)CCOC(=O)C(C)(c1ccccc1)c1ccccc1,?,28µM*
CC1CC2OC2/C=C\C=C/C(=O)Cc2c(Cl)c(O)cc(O)c2C(=O)O1 (stereo not drawn),7.9µM*,2.5µM*
COC(=O)C12CC3=CCC4C(=O)N(c5ccccc5)C(=O)C4C3Cc3ccccc3[C@H]1CNC2=O (stereo partly drawn),21%[8.59 µM],5%[8.59 µM]
CCc1cn([C@H]2C[C@H](O)[C@@H](CO)O2)c(=O)[nH]c1=O,5%,-9%
CSc1ccc(COCC[C@@H]2C[C@H]3C=CCOP(=O)(O2)O3)cc1,2%,-22%
C=CCNC1=C2C[C@@H](C)C[C@H](OC)[C@H](O)[C@@H](C)/C=C(\C)[C@H](OC(N)=O)[C@@H](OC)/C=C\C=C(/C)C(=O)NC(=CC1=O)C2=O,3.5µM*!,?
COC(=O)c1cc(CNC(=O)c2ccc3ncccc3c2)cc(NC(=O)c2ccccc2Cl)c1,-14%,-12%
CCC1CN2CCc3cc(OC)c(OC)cc3C2CC1CC1NCCc2cc(OC)c(OC)cc21 (stereo not drawn),5.6µM*,5µM*
O=C1N(Cc2ccccc2C(F)(F)F)c2ccccc2[C@@]12O[C@H](COc1ccccc1)CC1=C2CCC1,4%[8.59 µM],-24%[8.59 µM]
COc1ccc(CCN(C)CCCOc2ccc(S(=O)(=O)c3[nH]c4ccccc4c3C(C)C)cc2)cc1OC,14µM*,4µM*
COc1cc2oc(=O)cc(-c3ccc(-c4cccc(N)c4)cc3)c2c(OC)c1OC,-21%,?
COC(=O)C1=C[C@@]2(c3ccc(OC)cc3[C@@H](OC)[C@@H]2C)[C@@H]2C=C[C@@H]1C2,18%[8.59 µM],50%[8.59 µM]
CC(C)[C@@H](OCc1ccccc1)[C@H](C)CON=C1[C@H]2CCn3c(=O)n(-c4ccccc4)c(=O)n3[C@@H]2[C@H](O)[C@@H]2O[C@H]12,10%[8.59 µM],25%[8.59 µM]
CC(=O)c1ccc(OCc2cn(CC(=O)c3ccc(O)cc3)nn2)c(F)c1,-21%,7%
O=C(Cn1cc(COc2ccc(-c3ccc(Br)cc3)cc2)nn1)c1ccc(O)cc1,.,-8%
COc1ccc2c(c1)-c1nc(-n3ncc(C(=O)NCC4CCCN(C)C4)c3C3CC3)ncc1CC2 (stereo not drawn),0%,?
CCOC(=O)[C@H](CCc1ccccc1)N[C@H]1CCc2ccccc2N(CC(=O)O)C1=O,4%,14µM*!
CCC(=O)N[C@@H]1c2ccccc2C2(CCN(Cc3ccccn3)CC2)[C@H]1OC,-4%,9%
Oc1ccc(C2Oc3cc(O)cc(O)c3CC2O)cc1 (stereo not drawn),-4%,-4%
Clc1ccc2c(c1)CCc1cccnc1C2=C1CCNCC1,25µM*,10µM*
CC(=O)O[C@@H]1C[C@@]2(C)C(c3ccoc3)C[C@H]3O[C@]32[C@]2(C)C(=O)C(O)=C3C(C)(C)C(=O)C=C[C@]3(C)C12 (stereo partly drawn),8.9µM*,8.9µM*
COc1cc(-c2cc(C)c3cccc(OC)c3n2)cc2c1OCCN(C(=O)CCn1ccc(C)n1)C2,35µM*,-1%
O=C(/C=C/c1ccc(O)c(O)c1)OC(Cc1ccc(O)c(O)c1)C(=O)O (stereo not drawn),-5%,8.9µM*
SMILES,LASV entry inh,Marburg entry
CC1=CC[C@@H](COc2ccccc2)O[C@@]2(C1)C(=O)N(Cc1ccc(Br)cc1)c1ccccc12,-25%[8.59 µM],25%[8.59 µM]
COCOc1c2c(c(OCOC)c3c(OCOC)cccc13)C(=NNS(C)(=O)=O)C1=C2CCCC1,-3%[8.59 µM],1%[8.59 µM]
COc1cc(CNCc2cc3ccc(F)cc3nc2N2CCOCC2)cc(OC)c1OC,-10%,-9%
OCCCNCc1cc2ccc(F)cc2nc1N1CCN(c2cccc(Cl)c2)CC1,?,10µM*
O=[N+]([O-])c1ccc(O)c([N+](=O)[O-])c1,0%,21%
CCCCCC(=O)N1C[C@H](O)[C@@H](n2cc(COC(=O)c3ccccc3)nn2)C[C@H]1c1ccc(OC)cc1,-29%,?
Cc1ccc2nc(CNC(=O)c3cc(NC(=O)c4ccccc4)cc4ncn(C5CCCC5)c34)cn2c1,-5%,-14%
Nc1nc(NCC2CCC(CNS(=O)(=O)c3cccc4ccccc34)CC2)nc2ccccc12 (stereo not drawn),?,11µM*
COC(=O)C[C@@](O)(CCC(C)(C)O)C(=O)O[C@@H]1C(OC)=C[C@]23CCCN2CCc2cc4c(cc2[C@@H]13)OCO4,0.11µM*,0.1µM*
CC(C)/C(O)=C1/C(=O)OC(c2ccoc2)[C@@]2(C)C(O)C(O)[C@@]34OC5(C)OC67CC(C)(C(O)[C@@]6(O)C(O)[C@@]3(O5)C12)C(CC(=O)O)[C@@]74C (stereo partly drawn),-3%,-3%
COC(=O)C1=CO[C@@H](C)[C@@H]2CN3CCc4c([nH]c5cc(OC)ccc45)[C@@H]3C[C@H]12,1%,-12%
COc1ccc2ncn(-c3cc(OC(C)c4ccccc4Cl)c(C(N)=O)s3)c2c1 (stereo not drawn),?,0.32µM*
CCCCCCCc1cc2ccccc2c2c(C(=O)OC)c(C)c(C(=O)OC)n12,13%[8.59 µM],38%[8.59 µM]
COc1cc2c(c(OC)c1OC)C1(c3ccccc3)CCCCCC1[C@@H]2NC(=O)C(F)(F)F (stereo partly drawn),.,-15%[8.59 µM]
COc1cc2c(cc1OC)-c1cc(=Nc3c(C)cc(C)cc3C)n(C)c(=O)n1CC2,11µM*,13µM*
CC(C)[C@@H](OCc1ccccc1)[C@H](C)C=NOC[C@@H](O)[C@H]1O[C@@H]2OC(C)(C)O[C@H]2[C@@H]1O,0%[8.59 µM],-5%[8.59 µM]
CN(C)CCCOc1nn(Cc2ccccc2)c2ccccc12,-22%[17.8 µM],?
COC(=O)c1ccc(CN2CCC3(CCC(CNC(=O)c4ccccc4)O3)CC2)cc1 (stereo not drawn),-9%,7%
